Some test systems named below: NCI-H23 lung; NCI-H226 lung; NCI-H322M lung; HOP-62 NSCLC; NCI-H460 lung; HOP-92 NSCLC; NCI-H522 lung; A549/ATCC NSCLC; 786-0 renal; COLO 205 colon.
What all share (test): NCI-60 one-dose screen, 48 h (100 = growth as untreated, 0 = no growth, -100 = all killed)
Holding throughout (conditions): 10 µM unless noted

Each structure is given as a SMILES string. This is part of a sample that, as a whole, favours compounds with a hit. Of some 83,000 tested, about 20% had one in any assay.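 Cell lines were cultured in 96-well plates, exposed to a single compound concentration, and assessed for percent growth 48 hours later.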 A number with no mark means an inactive call. Activity calls are given as the source filed them. Rule for the calls: active = growth percent below 10; inactive = the rest.

Regarding `COc1ccc2[nH]cc(-c3noc(C(=O)c4cn(C)c5ccc(F)cc45)n3)c2c1`, the growth in the test with NCI-H23 lung is 90.2%; in the test with NCI-H226 lung it was 83.5%; with NCI-H322M lung, 96.1%; in the test with HOP-62 NSCLC it was 100%; with NCI-H460 lung, 95.6%; with HOP-92 NSCLC, 84.9%. Further, the growth is 92.8% in the test with NCI-H522 lung, 105% with A549/ATCC NSCLC, 103% in the test on 786-0 renal and 96% in the test on COLO 205 colon.
In the case of `CCc1nnc(CNc2ccc(Cl)cc2)o1`, the growth is 105% in the test on NCI-H23 lung; 93.2% in the test on NCI-H226 lung; 92% in the test on NCI-H322M lung; 111% in the test with HOP-62 NSCLC; 100% in the test on NCI-H460 lung; 102% in the test with HOP-92 NSCLC. For the same compound, the growth was 89.9% with NCI-H522 lung, 94.4% in the test with A549/ATCC NSCLC, 97.4% in the test with 786-0 renal and 106% in the test with COLO 205 colon.
As for `Cc1cc(N2CCN(c3ccnc4cc(Cl)ccc34)CC2)nc(N2CCOCC2)n1`, the growth with NCI-H23 lung is 84.4%; in the test on NCI-H226 lung, 88.6%; in the test with NCI-H322M lung, 95.3%; in the test with HOP-62 NSCLC, 91.9%; in the test on NCI-H460 lung, 96.7%; in the test on HOP-92 NSCLC it was 66.2%. Moreover, the growth in the test on NCI-H522 lung was 85.3%; in the test with A549/ATCC NSCLC, 89.4%; with 786-0 renal, 97.8%; with COLO 205 colon, 73%.
As to `COc1cc2c(cc1OC)C(Sc1ccc(SC)cc1)c1c(nc(N)c(C#N)c1N)O2` (stereo not given), the growth was -56.1% (active) with NCI-H23 lung; -65.7% (active) in the test on NCI-H226 lung; -86.9% (active) with NCI-H322M lung; -46.3% (active) in the test with HOP-62 NSCLC; -79% (active) in the test with NCI-H460 lung; -23.7% (active) with HOP-92 NSCLC. The growth was -92.6% (active) in the test with NCI-H522 lung, -63.5% (active) with A549/ATCC NSCLC, -80.7% (active) with 786-0 renal and -79% (active) in the test on COLO 205 colon.
As to `COc1cccc(-c2nc3sccn3c2-c2ccnc(NCCNS(=O)(=O)c3ccccc3)c2)c1`, the growth was 18.9% with NCI-H23 lung; 18.7% in the test on NCI-H226 lung; 58.3% in the test with NCI-H322M lung; 36.8% in the test with HOP-62 NSCLC; 20% in the test with NCI-H460 lung; 21.9% with HOP-92 NSCLC. Moreover, the growth was 29.8% with NCI-H522 lung, 10.3% with A549/ATCC NSCLC, 38.9% in the test on 786-0 renal and 21.6% in the test with COLO 205 colon.
Consider `O=C(Cc1ccccc1Nc1c(Cl)cccc1Cl)NN1C(=O)/C(=C/c2ccc(Br)cc2)SC1=S`, for which the growth with NCI-H23 lung was 97.5%; in the test with NCI-H226 lung it was 95.6%; with NCI-H322M lung, 98.7%; with HOP-62 NSCLC, 104%; with NCI-H460 lung, 104%; in the test on HOP-92 NSCLC, 103%. Moreover, the growth in the test on NCI-H522 lung was 93.9%; in the test on A549/ATCC NSCLC, 99.5%; in the test with 786-0 renal, 98.9%; in the test with COLO 205 colon, 105%.
On to `COc1ccc(-n2nc(C)c3c(Nc4ccc(NC(=O)Nc5c(Cl)cccc5Cl)cc4)ncnc32)cc1`, for which the growth in the test with NCI-H23 lung is 52.1%; in the test with NCI-H226 lung, 37.2%; with NCI-H322M lung, 57.7%; with HOP-62 NSCLC it was 50.3%; in the test with NCI-H460 lung, 50.4%; in the test on HOP-92 NSCLC, 43.9%. Further, the growth in the test with NCI-H522 lung was 58%; in the test with A549/ATCC NSCLC it was 44.6%; in the test with 786-0 renal it was 55.2%; with COLO 205 colon, 70.1%.
Consider `Cc1c(/C=C/[N+](=O)[O-])ccc2c1[nH]c1ccccc12`, for which the growth in the test with NCI-H23 lung is 93.3%; in the test with NCI-H226 lung, 54.3%; in the test with NCI-H322M lung it was 134%; in the test with HOP-62 NSCLC it was 106%; with NCI-H460 lung, 95.4%; in the test on HOP-92 NSCLC, 90.6%. The growth with NCI-H522 lung is 94.8%; in the test on A549/ATCC NSCLC it was 87.8%; in the test on 786-0 renal, 73.2%; in the test on COLO 205 colon, 82.2%.
Take `CN(C)c1ccc(NC(=O)c2ccc(/C=C/C(=O)c3ncc[nH]3)cc2)cc1`: the growth in the test on NCI-H23 lung was 59.8%; in the test with NCI-H226 lung, 89.1%; with NCI-H322M lung, 76.1%; in the test on HOP-62 NSCLC, 54.7%; in the test with NCI-H460 lung, 25.4%; with HOP-92 NSCLC, 94.1%. Besides, the growth is 59.4% with NCI-H522 lung, 63.1% in the test on A549/ATCC NSCLC, 47.1% in the test on 786-0 renal and 37.6% with COLO 205 colon.
Consider `COc1ccc(C(=O)/C=C/c2cccnc2Nc2cc(OC)c(OC)c(OC)c2)cc1`, for which the growth is 59.2% with NCI-H23 lung; 41% with NCI-H226 lung; 80.5% with NCI-H322M lung; 48% in the test on HOP-62 NSCLC; 5.28% (active) in the test on NCI-H460 lung; 49.3% in the test with HOP-92 NSCLC. For the same compound, the growth is 14.8% in the test with NCI-H522 lung, 23.6% in the test on A549/ATCC NSCLC, 39.2% in the test on 786-0 renal and 38.6% with COLO 205 colon.
On to `CCN(CC)S(=O)(=O)c1ccc(OC)c(NC(=O)c2[nH]c(C)c3c2CCCCC3=O)c1`, for which the growth is 46.9% with NCI-H23 lung; 50% in the test on NCI-H226 lung; 44% in the test with NCI-H322M lung; 31.5% in the test with HOP-62 NSCLC; 53.4% in the test with NCI-H460 lung; 38.3% in the test on HOP-92 NSCLC. Further, the growth in the test with NCI-H522 lung is 26.9%; with A549/ATCC NSCLC it was 45.2%; with 786-0 renal it was 41.5%; in the test on COLO 205 colon, 35.6%.
With `CSc1nc(-c2cccc(NC(=O)CCl)c2)c(C#N)c(=O)n1C`, the growth in the test on NCI-H23 lung was 49.1%; with NCI-H226 lung it was 89.2%; in the test on NCI-H322M lung, 107%; in the test on HOP-62 NSCLC it was 98.7%; in the test on NCI-H460 lung, 93.3%; with HOP-92 NSCLC it was 42.7%. The growth is -73.7% (active) in the test with NCI-H522 lung, 86.3% in the test with A549/ATCC NSCLC, 53% in the test on 786-0 renal and -20.2% (active) with COLO 205 colon.
Consider `Nc1n[nH]c2ccc([C@@H]3Nc4ccc5cn[nH]c5c4[C@H]4C5CCC(C5)[C@@H]34)cc12` (stereo not given in full), for which the growth is 43.5% in the test on NCI-H23 lung; 37.9% in the test with NCI-H226 lung; 47.2% in the test with NCI-H322M lung; 48.3% in the test with HOP-62 NSCLC; 1.13% (active) in the test on NCI-H460 lung; 104% in the test on HOP-92 NSCLC. Further, the growth in the test with NCI-H522 lung is 27.1%; in the test on A549/ATCC NSCLC it was 24.4%; in the test on 786-0 renal, 38.4%; in the test with COLO 205 colon, -9.43% (active).
`O=C(Oc1cccnc1)c1ccsc1Nc1ccnc(C(F)(F)F)c1`: the growth in the test on NCI-H23 lung is 35.4%; in the test on NCI-H226 lung, 98.6%; in the test with NCI-H322M lung it was 104%; in the test on HOP-62 NSCLC it was 96%; with NCI-H460 lung, 105%; in the test on HOP-92 NSCLC, 44.6%. Besides, the growth is 44.8% in the test on NCI-H522 lung, 98.2% in the test with A549/ATCC NSCLC, 108% in the test on 786-0 renal and 101% with COLO 205 colon.
For the compound `COC(=O)c1ccc(Cn2cnc3c(N)ncnc32)cc1`, the growth in the test on NCI-H23 lung is 103%; with NCI-H226 lung, 106%; with NCI-H322M lung it was 106%; in the test on HOP-62 NSCLC, 97%; in the test on NCI-H460 lung, 115%; with HOP-92 NSCLC it was 92.1%. Also, the growth was 69.6% in the test on NCI-H522 lung, 104% in the test with A549/ATCC NSCLC, 114% in the test with 786-0 renal and 109% in the test on COLO 205 colon.

Source of the values: PubChem BioAssay (NCI).
